Laboratory results: PubChem BioAssay AID504408 (Broad Institute, 2011)
Out of some 300,000 compounds screened, about 5,200 (1.7%) were called active.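 Rule for the calls: active = mean replicate activation of at least 50% with a set share of replicates each reaching 50%; inconclusive = only one of those two conditions met; inactive = mean below 50% and too few replicates reaching it.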 Only a selection was taken, and actives are over-represented in it overall.

Test: HSF-1 response element luciferase induction – NIH3T3-HGL cells, MG132 stress, luminescence, single point, primary screen (AID 504408);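 note: 0% = median of the neutral control wells and 100% = twice that signal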
Conditions: NIH3T3-HGL HSF-1 luciferase reporter, MG132, 8 h; at 9 µM; hits give high values; 100% = twice DMSO control signal

SMILES	activation
O=C(Cn1ncc(N2CCCC2)c(Br)c1=O)c1ccc(Cl)cc1	75.4% (active)
CCN(CC(=O)Nc1c(F)cccc1F)C(=O)CN1c2cccc3cccc(c23)S1(=O)=O	-9.4% (inactive)
COC(=O)c1ccc(COc2ccc(C#N)cc2)o1	10.5% (inactive)
CCN(C(=O)COC(=O)/C=C/c1nc2ccccc2s1)C1CCS(=O)(=O)C1 (centres undefined)	16.8% (inactive)
O=C(NCc1ccc2c(c1)OCO2)c1c(O)nc2sccn2c1=O	14.5% (inactive)
O=C(Nc1cc2c3c(c1)CC(=O)N3CCC2)c1ccccc1F	-11.8% (inactive)
O=C1N=C(N2CCCC2)S/C1=C\c1cccc(Br)c1	103% (active)
CCOC(=O)N1CCN(C(=O)CNC(=O)Cc2ccc(Cl)cc2)CC1	9.04% (inactive)
CC(NC(=O)c1cc(-c2ccccc2)on1)c1ccccc1 (centres undefined)	25.2% (inactive)
Cc1ccc(S(=O)(=O)NC(C)C(=O)NCc2ccc(Cl)cc2)cc1 (centres undefined)	0.844% (inactive)
Cc1nn(C)c(C(=O)NNC(=S)NC2CCCCC2)c1Cl	22.3% (inactive)
O=C(Nc1cccc2ncccc12)c1ccc(-c2ccc(Cl)cc2Cl)o1	38.2% (inactive)
O=C(Cc1ccc(Br)cc1)NCCc1ccccc1	18.4% (inactive)
CCOC(=O)c1ccc(CS(=O)c2ccc(Cl)cc2)o1 (centres undefined)	8.33% (inactive)
CCN(C(=O)CSc1nnnn1-c1ccccc1OC)C1CCS(=O)(=O)C1 (centres undefined)	26% (inactive)
O=c1c2ccccc2nc2n1C(CSc1ccc(Cl)cc1)CN2 (centres undefined)	-13% (inactive)
Cc1cc(/C=N/Nc2ccc([N+](=O)[O-])cn2)c(C)n1-c1cccc(C(=O)O)c1	2.82% (inactive)
COC(=O)CNC(c1ccccc1Cl)c1cc(Br)ccc1NC(=O)CCN1CCOCC1 (centres undefined)	57.8% (active)
COc1ccc(C(=NN)c2ccc(OC)cc2)cc1	29.3% (inactive)
COc1cc(/C=N\Nc2nc(-c3cccs3)c(NC(C)=O)s2)ccc1O	-1.06% (inactive)
O=C(/C=C/c1ccc(OCc2c(F)cccc2Cl)cc1)N1CCOCC1	67.7% (active)
CS(=O)(=O)N(Cc1ccc(Cl)cc1)c1ccc(C(=O)NCCSCc2ccco2)cc1	71.5% (active)
COc1cc2c(cc1OC)CN(C(=O)c1cc(S(=O)(=O)N3CCCCC3)ccc1Cl)CC2	31.4% (inactive)
Cc1ccccc1NC(=O)N1CCCC1C(=O)NCc1ccccc1 (centres undefined)	-14.4% (inactive)

SMILES	activation
CC1CCCCC1NC(=O)c1cc(=O)[nH]c2ccccc12 (centres undefined)	1.85% (inactive)
COc1ccc(Cl)cc1NC(=O)CCN1CCOCC1	-5.06% (inactive)
Cc1ccc(CC2S/C(=C(/C#N)C(=O)N3CCOCC3)N(c3ccccc3)C2=O)cc1 (centres undefined)	19.9% (inactive)
CCc1ccc(C2C(C#N)=C(N)Oc3n[nH]c(CC(=O)OC)c32)cc1 (centres undefined)	3.08% (inactive)
COc1ccccc1-c1nnc(-c2ccc(F)cc2)o1	38.9% (inactive)
Cc1cc(=O)[nH]c(SCC(=O)N2c3ccccc3CC2C)n1 (centres undefined)	-7.41% (inactive)
CCOc1ccc(/C=C/C(=O)N(CC)CC(=O)NCc2cccs2)cc1OC	-14% (inactive)
CCOC(=O)C1=C(c2ccc(OC)cc2)C(=O)c2ccccc2C1=O	82.9% (active)
COc1ccccc1C(=O)NCCC(=O)NC(C)CCc1ccccc1 (centres undefined)	0.822% (inactive)
O=C(N/N=C/c1ccc([N+](=O)[O-])o1)c1cn(-c2ccccc2)nc1-c1ccc(F)cc1	3.06% (inactive)
COc1cccc(NC(=O)CSc2nnc(-c3cccnc3)o2)c1	11.6% (inactive)
CCCCOc1ccc(-c2nnc(-c3ccco3)o2)cc1	79.3% (active)
Clc1ccc(-c2csc(-c3ccncc3)n2)cc1	58% (active)
Cc1ccc(-n2cc3ccc([N+](=O)[O-])cc3n2)cc1	59.2% (active)
COc1ccc(C2=NN(C(=O)c3cccnc3)C(c3ccccc3)C2)cc1 (centres undefined)	4.6% (inactive)
Cc1cc(=O)oc2cc(OC(C)C(=O)NCCc3ccc(S(N)(=O)=O)cc3)ccc12 (centres undefined)	12.2% (inactive)
CSc1ccc(/C=N/NC(=O)c2cccc(Cl)c2)cc1	80.3% (active)
CCCCn1c(N)c(N(CCOC)C(=O)c2cccc(OCc3ccccc3)c2)c(=O)[nH]c1=O	-6.35% (inactive)
O=C(CCC(=O)c1cccs1)Nc1nc2ccccc2s1	10.8% (inactive)
Cc1ccc(-c2nc3ccccc3[nH]2)cc1N	36.7% (inactive)
CCOC(=O)N1CCN(Cc2nnc(-c3ccccc3Cl)o2)CC1	-16.1% (inactive)
O=C(NN1CCOCC1)c1cccc(F)c1	13.3% (inactive)
Cc1nc2c(c(C)nn2-c2ccccc2)c(C)c1C	-8.62% (inactive)
CCN(CC(=O)Nc1c(F)cccc1F)C(=O)c1ccc(-c2ccccc2)cc1	0.0275% (inactive)

SMILES	activation
Cc1ccc(N(CC(=O)Nc2cccc(N(C)S(C)(=O)=O)c2)S(C)(=O)=O)cc1	0.04% (inactive)
CCC(CC)c1nnc(NC(=O)C2=COCCO2)s1	13.8% (inactive)
CCCCn1c(N)c(N(CC(C)C)C(=O)CN(C)S(=O)(=O)c2ccc(F)cc2)c(=O)[nH]c1=O	-2.61% (inactive)
O=C(CNC(=O)c1ccccc1Br)NCCSc1ccc(Br)cc1	8.99% (inactive)
Cc1cccc(C(C)C)c1NC(=O)COC(=O)C1CC(=O)N(Cc2ccccc2)C1 (centres undefined)	4.94% (inactive)
Cc1ccccc1Nc1nnc(C)c(=O)[nH]1	54.6% (active)
O=[N+]([O-])c1cc(Br)c(O)c(/C=N/Nc2nc3ccccc3s2)c1	57.3% (active)
COC(=O)c1c(C)[nH]c(C(=O)/C=C/c2ccc(Cl)cc2)c1C	75.6% (active)
COc1ccc(CC(=O)OC(C)C(=O)Nc2ccc(S(N)(=O)=O)cc2)cc1 (centres undefined)	-0.48% (inactive)
COc1ccc(/C=N/NC(=O)c2cc(-c3cccc(C)c3)nc3ccccc23)cc1O	11.4% (inactive)
COc1ccc(OCCCON2C(=O)c3ccccc3C2=O)cc1	3.41% (inactive)
CCC(=O)NC(=Nc1nc2ccccc2s1)NC(=O)CC	60.3% (active)
COc1ccc(C(=O)Oc2ccc(-c3nnco3)cc2)cc1S(=O)(=O)N1CCOCC1	7.88% (inactive)
CCOc1ccc(S(=O)(=O)N2CCN(C(=S)NCC3CCCO3)CC2)cc1 (centres undefined)	-5.36% (inactive)
COc1ccc(-c2nc3ccccc3c(=O)n2CCc2ccc(O)cc2)cc1	29.5% (inactive)
O=C(CSc1nnc(-c2ccccc2O)o1)NC1CCCCC1	-7.41% (inactive)
CC(C)c1ccc(S(=O)(=O)N2CCN(C(=O)CN3C(=O)NC(C)(c4ccccc4)C3=O)CC2)cc1 (centres undefined)	-9.21% (inactive)
O=C(Nc1ccncc1)c1c(F)cccc1F	-55.9% (inactive)
CCc1ccc(C(=O)NNC(=O)C2CCN(c3ncnc4sc(C)c(C)c34)CC2)cc1	-1.58% (inactive)
COc1ccc2c(c1)O/C(=C\c1ccccc1O)C2=O	61.8% (active)
O=C(Nc1cccc2ncccc12)C(Cl)(Cl)Cl	-66% (inactive)
Cc1cccc(C(=O)OC(C)C(=O)NC2CCCc3ccccc32)c1O (centres undefined)	-1.67% (inactive)
Cc1cc(C)n2nc(C(=O)OCC(=O)N(CCC#N)c3ccc(F)cc3)nc2n1	12.7% (inactive)
FC(F)(F)c1ccc2c3n(nc2c1)CCN=C3c1ccc(Cl)cc1	-14.8% (inactive)

SMILES	activation
N#Cc1cccc(NC(=O)COC(=O)c2ccccc2C(=O)c2ccc(Cl)c([N+](=O)[O-])c2)c1	241% (active)
CCOc1ccc(C(=O)Nc2cc(Cl)ccc2-n2cncn2)cc1OC	-15.6% (inactive)
CCOc1ccccc1OCC(=O)Nc1ccccc1C(=O)NC1CC1	-12.2% (inactive)
O=C(COC(=O)/C=C/c1nc2ccccc2s1)Nc1ccccc1Oc1ccccc1	54.4% (active)
CSCCC(NC(=O)COc1ccccc1)C(=O)OCCOc1ccc(F)cc1 (centres undefined)	-8.89% (inactive)
O=C(O)CCCCc1nc2ccccc2s1	13% (inactive)
OCc1ccc(-c2ccccc2)c(-c2ccccc2)c1	-0.0415% (inactive)
O=C(Nc1ccccc1)OCc1cn(-c2ccc(Cl)cc2)nn1	-2.71% (inactive)
Cn1cnnc1SCc1nnc(-c2ccccc2Br)o1	1.6% (inactive)
O=C(Nc1c(Br)cc2c(c1Br)Cc1ccccc1-2)C(F)(F)F	-5.38% (inactive)
Cn1cccc1C(=O)NNC(=O)COc1ccc(Br)cc1	1.2% (inactive)
O=C(Cc1cc(=O)[nH][nH]1)N/N=C/c1ccccc1[N+](=O)[O-]	-2.04% (inactive)
Cc1cn(COC/C=C/c2ccccc2)c(=O)[nH]c1=O	-6.12% (inactive)
COc1ccc(NC(=O)CN(C)C(=O)c2cc(-c3ccc(C)o3)nc3ccccc23)cc1	19.7% (inactive)
Cc1ccc(S(=O)(=O)N2CCN(C(=O)c3ccccc3-c3nc4ccccc4s3)CC2)c(C)c1	-2.98% (inactive)
OC(c1nc2ccccc2[nH]1)C(O)C(O)C(O)c1nc2ccccc2[nH]1 (centres undefined)	1.21% (inactive)
CCCn1c(SCC(=O)c2ccc3c(c2)OCCO3)nnc1C(C)C	62.4% (active)
CCCn1nc(C(=O)NNC(=O)CCOc2ccccc2OCC)c2ccccc2c1=O	2.86% (inactive)
O=C(NC1CCCC1)c1cc(-c2ccccc2)on1	61.2% (active)
CCn1c2ccccc2c2cc(NC(=O)CNC)ccc21	-4.5% (inactive)
O=C(NCCS(=O)(=O)NCc1ccc(Cl)cc1)c1ccccc1	8.69% (inactive)
CCCCn1c(N)c(N(CCOC)C(=O)c2sc3ccccc3c2Cl)c(=O)[nH]c1=O	1.82% (inactive)
